Results taken from PubChem BioAssay (EPA / NIEHS).
Several values for one entry are separate records, joined by “and”; a condition that tells them apart may be missing. Equal values may be shown once. Results filed as inconclusive are left out. Activity calls are given as the source filed them. The calls were made as follows: active = hit-call score of the fitted dose curve at least 0.9, where 1 is the maximum; inconclusive = response in the unintended direction; inactive = score below 0.9.

Each compound was assayed against Retinoic acid receptor RXR-alpha (Homo sapiens) (UniProt P19793) (assay: OT_NURR1_NURR1RXRa_0480: Odyssey Thera (OT) 8-hour HEK293T Protein Complementation Assay for Nurr1/retinoid X receptor (RXR) (AID 2283385)).
Sequence of Retinoic acid receptor RXR-alpha (Homo sapiens) (P19793 whole entry, looked up, the tested form may be a part): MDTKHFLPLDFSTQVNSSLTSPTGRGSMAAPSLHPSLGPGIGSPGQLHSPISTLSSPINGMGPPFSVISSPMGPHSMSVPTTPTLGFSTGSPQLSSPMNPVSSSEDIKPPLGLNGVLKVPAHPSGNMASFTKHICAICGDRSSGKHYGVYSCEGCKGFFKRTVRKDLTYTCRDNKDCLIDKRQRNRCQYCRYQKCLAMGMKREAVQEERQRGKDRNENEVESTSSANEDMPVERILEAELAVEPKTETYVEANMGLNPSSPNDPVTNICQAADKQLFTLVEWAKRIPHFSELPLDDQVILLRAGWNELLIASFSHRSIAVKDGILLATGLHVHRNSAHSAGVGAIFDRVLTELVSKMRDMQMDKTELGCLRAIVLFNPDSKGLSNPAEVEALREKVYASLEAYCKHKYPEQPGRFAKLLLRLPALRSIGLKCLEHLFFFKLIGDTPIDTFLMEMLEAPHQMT
In short: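 Interaction of Nurr1 with RXRα read as reconstituted reporter fluorescence in a HEK293T fragment-complementation system, 8 h post-treatment; increase over DMSO baseline analysed.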

| SMILES | AC50 | outcome |
| --- | --- | --- |
| O=C(NC(=O)c1c(F)cccc1F)Nc1cc(Cl)c(OC(F)(F)C(F)C(F)(F)F)cc1Cl (stereo not drawn) | 66.5 µM (active) |  |
| O=CCCl |  | inactive |
| CCCCCCCCCCCCc1cccc(S(=O)(=O)O)c1 |  | inactive |
| N#Cc1cccnc1 |  | inactive |
| O=C(NC(=O)c1c(F)cccc1F)Nc1ccc(Cl)cc1 |  | inactive |
| O=C(O)COc1ccc(Cl)cc1 |  | inactive |
| C=CC(Cl)CCl (stereo not drawn) |  | inactive |
| O=C(O)C1(c2ccc3c(c2)OC[C@H](Cc2ccc(-c4ccccc4)cc2)[C@H]3O)CCCC1 | 76.2 µM (active) and 86.6 µM (active) |  |
| CC(C)=CC1C(C(=O)OCc2cccc(Oc3ccccc3)c2)C1(C)C (stereo not drawn) |  | inactive |
| Cc1cc(Cl)ccc1OCCCC(=O)O |  | inactive |
| Cc1cc(Cl)ccc1OC(C)C(=O)O (stereo not drawn) |  | inactive |
| CCOc1ccc(N)cc1 |  | inactive |

These compounds were tested against Retinoic acid receptor RXR-alpha (Homo sapiens) (UniProt P19793) (assay: OT_NURR1_NURR1RXRa_1440: Odyssey Thera (OT) 24-hour HEK293T Protein Complementation Assay for Nurr1/retinoid X receptor (RXR) (AID 2283386)).
In short: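 Gain in fluorescence, fitted relative to DMSO, reflects Nurr1–RXRα association in HEK293T cells after 24 h dosing. Bait and prey are each linked to a reporter-protein fragment that reassembles on interaction.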

| SMILES | AC50 | outcome |
| --- | --- | --- |
| O=C(NC(=O)c1c(F)cccc1F)Nc1cc(Cl)c(OC(F)(F)C(F)C(F)(F)F)cc1Cl (stereo not drawn) | 50 µM (active) |  |
| CNC(=O)O/N=C/C(C)(C)S(C)(=O)=O |  | inactive |
| COc1ccccc1N |  | inactive |
| CCCCCCCCCCCCc1cccc(S(=O)(=O)O)c1 |  | inactive |
| N#Cc1cccnc1 |  | inactive |
| O=C(NC(=O)c1c(F)cccc1F)Nc1ccc(Cl)cc1 |  | inactive |
| C=CC(Cl)CCl (stereo not drawn) |  | inactive |
| O=[N+]([O-])c1ccccc1O |  | inactive |
| O=C(O)C1(c2ccc3c(c2)OC[C@H](Cc2ccc(-c4ccccc4)cc2)[C@H]3O)CCCC1 | 79.5 µM (active) and 87.5 µM (active) |  |
| CC(C)=CC1C(C(=O)OCc2cccc(Oc3ccccc3)c2)C1(C)C (stereo not drawn) |  | inactive |
| Cc1cc(Cl)ccc1OCCCC(=O)O |  | inactive |
| CC(O)(CS(=O)(=O)c1ccc(F)cc1)C(=O)Nc1ccc(C#N)c(C(F)(F)F)c1 (stereo not drawn) |  | inactive |
| CCOc1ccc(N)cc1 |  | inactive |

The compounds below were run against Peroxisome proliferator-activated receptor gamma (Homo sapiens) (UniProt P37231) (assay: OT_PPARg_PPARgSRC1_0480: Odyssey Thera (OT) 8-hour Protein-Complementation Assay for Peroxisome Proliferator-activated Receptor Gamma / SRC-1 Co-activator (AID 2283387);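 also: nuclear to cytoplasmic split Venus YFP fluorescence ratio reporting PPARg SRC-1 interaction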).
Sequence of Peroxisome proliferator-activated receptor gamma (Homo sapiens) (P37231 whole entry, looked up, the tested form may be a part): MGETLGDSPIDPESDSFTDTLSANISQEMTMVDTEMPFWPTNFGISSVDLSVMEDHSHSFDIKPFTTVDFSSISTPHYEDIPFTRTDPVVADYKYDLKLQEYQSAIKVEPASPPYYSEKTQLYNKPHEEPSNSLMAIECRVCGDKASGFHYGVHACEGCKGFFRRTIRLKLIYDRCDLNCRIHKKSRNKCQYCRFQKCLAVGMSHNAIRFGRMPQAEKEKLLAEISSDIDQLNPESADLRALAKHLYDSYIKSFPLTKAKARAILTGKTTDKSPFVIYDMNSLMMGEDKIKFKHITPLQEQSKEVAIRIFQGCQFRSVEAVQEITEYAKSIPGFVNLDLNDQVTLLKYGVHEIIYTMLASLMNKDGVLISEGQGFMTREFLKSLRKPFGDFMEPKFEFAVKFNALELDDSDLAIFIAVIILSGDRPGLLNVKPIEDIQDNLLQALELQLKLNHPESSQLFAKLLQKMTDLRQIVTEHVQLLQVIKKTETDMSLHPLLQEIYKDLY
In short: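 Protein-fragment complementation in HEK293T: Venus YFP halves (residues 1-158, 159-239, mutated to IFP1/IFP2) fused to PPARg/SRC-1. 8 h exposure; N/C ratio at 488 nm; DMSO negative control.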

| SMILES | outcome |
| --- | --- |
| N#CCC#N | inactive |
| O=C(NC(=O)c1c(F)cccc1F)Nc1cc(Cl)c(OC(F)(F)C(F)C(F)(F)F)cc1Cl (stereo not drawn) | inactive |
| O=CCCl | inactive |
| CCC[CH2][Sn]([CH2]CCC)([CH2]CCC)[CH2]CCC | inactive |
| CNC(=O)O/N=C/C(C)(C)S(C)(=O)=O | inactive |
| COc1ccccc1N | inactive |
| N#Cc1cccnc1 | inactive |
| O=C(NC(=O)c1c(F)cccc1F)Nc1ccc(Cl)cc1 | inactive |
| CCCSP(=S)(OCC)Oc1ccc(SC)cc1 (stereo not drawn) | inactive |
| O=C(O)COc1ccc(Cl)cc1 | inactive |
| CC1(C)[C@H](C(=O)O[C@H](C#N)c2cccc(Oc3ccccc3)c2)[C@@H]1/C=C(\Cl)C(F)(F)F | inactive |
| C=CC(Cl)CCl (stereo not drawn) | inactive |
| O=[N+]([O-])c1ccccc1O | inactive |
| O=C(O)C1(c2ccc3c(c2)OC[C@H](Cc2ccc(-c4ccccc4)cc2)[C@H]3O)CCCC1 | inactive |
| CCC[CH2][Sn]([Cl])([Cl])[CH2]CCC | inactive |
| Cc1cc(Cl)ccc1OCCCC(=O)O | inactive |
| CC(O)(CS(=O)(=O)c1ccc(F)cc1)C(=O)Nc1ccc(C#N)c(C(F)(F)F)c1 (stereo not drawn) | inactive |
| Cc1cc(Cl)ccc1OC(C)C(=O)O (stereo not drawn) | inactive |
